Drawing on PubChem BioAssay (NCI), this text covers growth for 13 compounds.

Test systems include SK-MEL-2 melanoma; EKVX NSCLC; SN12C renal; UO-31 renal; TK-10 renal; ACHN renal; CAKI-1 renal; A498 renal; CCRF-CEM leukemia; MOLT-4 leukemia.
What all share (assay): NCI-60 one-dose screen, 48 h (100 = growth as untreated, 0 = no growth, -100 = all killed)
What all share (settings): 10 µM unless noted

Molecules are shown by their SMILES. About 83,000 compounds went through this panel and 20% of them were active in at least one assay; those are over-represented in the sample as a whole.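 Cell lines were cultured in 96-well plates, exposed to a single compound concentration, and assessed for percent growth 48 hours later.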 Values without a mark were called inactive. Calls of active or inactive are those of the source. Rule for the calls: active = growth percent below 10; inactive = the rest.

For `O=C1COCCN1c1ccc(NCc2cn(Cc3ccc(F)cc3)c3ccccc23)cc1`, the growth in the experiment on SK-MEL-2 melanoma is 56.7%; in the experiment with EKVX NSCLC, 91%; in the experiment on SN12C renal it was 64.3%; with UO-31 renal, 40.6%; with TK-10 renal, -32.3% (active); with ACHN renal, 61.6%. The growth in the experiment with CAKI-1 renal is -37.8% (active); in the experiment on A498 renal, -91.7% (active); in the experiment on CCRF-CEM leukemia it was 92.9%; in the experiment on MOLT-4 leukemia, 102%.
`COc1cc(OC)cc(C(=O)Nc2cc(-c3cccnc3)nc(NCCCN3CCOCC3)n2)c1`: the growth with SK-MEL-2 melanoma is 84.1%; with EKVX NSCLC, 103%; with SN12C renal, 86.4%; in the experiment on UO-31 renal, 53.6%; in the experiment with TK-10 renal it was 95.5%; in the experiment with ACHN renal, 103%. The growth in the experiment on CAKI-1 renal is 101%; in the experiment with A498 renal it was 83.3%; in the experiment on CCRF-CEM leukemia, 90.8%; in the experiment on MOLT-4 leukemia it was 82.3%.
`CC1(C)OC2[C@@H](CNC(=O)NC(=O)NC(=O)CI)O[C@@H](n3cnc4c(NC(=O)Nc5ccccc5)ncnc43)[C@H]2O1` (stereo not given in full): the growth is 95.4% in the experiment on SK-MEL-2 melanoma; 77.3% in the experiment with EKVX NSCLC; 82.8% with SN12C renal; -78.6% (active) in the experiment with UO-31 renal; 102% with TK-10 renal; 66.2% in the experiment on ACHN renal. Also, the growth was -69% (active) in the experiment on CAKI-1 renal, 99.4% in the experiment on A498 renal, -44% (active) in the experiment on CCRF-CEM leukemia and -23.6% (active) in the experiment on MOLT-4 leukemia.
Consider `CC(=O)Nc1ccc(C=Nc2ccc3ccccc3c2)cc1`, for which the growth in the experiment with SK-MEL-2 melanoma was 121%; in the experiment on EKVX NSCLC, 116%; in the experiment on SN12C renal it was 99%; in the experiment with UO-31 renal, 98.5%; in the experiment on TK-10 renal, 106%; in the experiment on ACHN renal, 118%. For the same compound, the growth is 47.4% with CAKI-1 renal, 108% in the experiment with A498 renal, 93% with CCRF-CEM leukemia and 100% in the experiment with MOLT-4 leukemia.
On to `O=C1C(Cl)=C(Nc2ccc3cn[nH]c3c2)C(=O)c2ccccc21`, for which the growth is -28.6% (active) in the experiment with SK-MEL-2 melanoma; -64.7% (active) in the experiment on EKVX NSCLC; -42.9% (active) in the experiment on SN12C renal; -97.7% (active) in the experiment on UO-31 renal; 19.8% in the experiment with TK-10 renal; 41.1% in the experiment with ACHN renal. Moreover, the growth with CAKI-1 renal was -94.4% (active); in the experiment with A498 renal it was 93%; with CCRF-CEM leukemia, -43.8% (active); with MOLT-4 leukemia, -38.4% (active).
With `O=S(=O)(NCCNc1nccc(-c2c(-c3cccc(F)c3)nc3occn23)n1)c1ccc(C(F)(F)F)cc1`, the growth in the experiment on SK-MEL-2 melanoma is 92.2%; in the experiment on EKVX NSCLC, 84.2%; in the experiment with SN12C renal it was 84.8%; in the experiment with UO-31 renal, 57.1%; in the experiment with TK-10 renal, 97.5%; in the experiment on ACHN renal it was 87.7%. In addition, the growth was 68.9% in the experiment with CAKI-1 renal, 78% in the experiment with A498 renal, 84% in the experiment with CCRF-CEM leukemia and 52.9% in the experiment on MOLT-4 leukemia.
Consider `CCN1c2ccccc2C(Cl)(c2ccc(N(C)C)cc2)c2ccccc21`, for which the growth with SK-MEL-2 melanoma was 81.5%; with EKVX NSCLC, 69.1%; in the experiment with SN12C renal, 46.1%; in the experiment with UO-31 renal, 57.6%; with TK-10 renal, 62.8%; with ACHN renal, 72.7%. In addition, the growth was 62.9% with CAKI-1 renal, 135% in the experiment with A498 renal, 17% in the experiment with CCRF-CEM leukemia and 65.6% in the experiment with MOLT-4 leukemia.
In the case of `COc1ccc(-c2nc3ccccn3c2/C=C/C(=O)c2cc(OC)c(OC)c(OC)c2)cc1OC`, the growth in the experiment on SK-MEL-2 melanoma is -28.5% (active); with EKVX NSCLC, 28.5%; in the experiment on SN12C renal, 31%; in the experiment with UO-31 renal it was 17%; in the experiment with TK-10 renal, 43%; with ACHN renal, 19.9%. In addition, the growth with CAKI-1 renal was 8.16% (active); in the experiment with A498 renal, -14.1% (active); in the experiment with CCRF-CEM leukemia, 16.4%; in the experiment on MOLT-4 leukemia, 25.5%.
For `CCCSc1nc(N)nc2nc[nH]c12`, the growth was 106% in the experiment with SK-MEL-2 melanoma; 106% with EKVX NSCLC; 98.3% with SN12C renal; 93.5% in the experiment with UO-31 renal; 154% in the experiment on TK-10 renal; 96.4% in the experiment with ACHN renal. Moreover, the growth was 128% in the experiment with CAKI-1 renal, 123% in the experiment on A498 renal, 115% in the experiment with CCRF-CEM leukemia and 121% with MOLT-4 leukemia.
On to `CC1(C)CC[C@]2(C(N)=O)CC[C@]3(C)C(=CC[C@@H]4[C@@]5(C)C/C(=C/c6ccncc6)C(=O)C(C)(C)[C@@H]5CC[C@]43C)[C@@H]2C1`, for which the growth in the experiment on SK-MEL-2 melanoma is -86% [100 µM] (active); with EKVX NSCLC it was -52.8% [100 µM] (active); with SN12C renal, -78.1% [100 µM] (active); in the experiment on UO-31 renal it was -98.1% [100 µM] (active); with TK-10 renal it was -89.5% [100 µM] (active); in the experiment on ACHN renal it was -82.5% [100 µM] (active). For the same compound, the growth is -58.3% [100 µM] (active) with CAKI-1 renal, -80.4% [100 µM] (active) in the experiment on A498 renal, -10% [100 µM] (active) in the experiment on CCRF-CEM leukemia and -13.6% [100 µM] (active) in the experiment with MOLT-4 leukemia.
As to `O=C1COCCN1c1ccc(NCc2cn(Cc3cccc4ccccc34)c3ccccc23)cc1`, the growth in the experiment on SK-MEL-2 melanoma is 93.4%; in the experiment on EKVX NSCLC, 96.6%; in the experiment with SN12C renal, 92.6%; in the experiment with UO-31 renal, 58%; in the experiment with TK-10 renal, 44.4%; with ACHN renal, 91.4%. Also, the growth in the experiment with CAKI-1 renal is 7.53% (active); with A498 renal, -39.1% (active); in the experiment on CCRF-CEM leukemia, 96.9%; in the experiment with MOLT-4 leukemia, 92%.
Regarding `Cn1ncc2c(Nc3ccc(O)cc3)nc(Cl)nc21`, the growth with SK-MEL-2 melanoma was 106%; in the experiment on EKVX NSCLC, 87.8%; in the experiment on SN12C renal it was 96.8%; with UO-31 renal, 84%; with TK-10 renal it was 102%; in the experiment on ACHN renal, 88%. In addition, the growth in the experiment with CAKI-1 renal was 92.9%; with A498 renal it was 111%; in the experiment on CCRF-CEM leukemia, 92.1%; in the experiment on MOLT-4 leukemia, 94.2%.
Take `CCN=Cc1c(O)c(O)c(C(C)C)c2cc(C)c(-c3c(C)cc4c(C(C)C)c(O)c(O)c(C=NCC)c4c3O)c(O)c12`: the growth in the experiment with SK-MEL-2 melanoma is 51.4%; in the experiment with EKVX NSCLC it was 30.5%; with SN12C renal, 54.9%; in the experiment on UO-31 renal, 39.2%; in the experiment with TK-10 renal, 43.5%; in the experiment with ACHN renal, 24.4%. Moreover, the growth with CAKI-1 renal is 73.3%; with A498 renal, 69.5%; in the experiment on CCRF-CEM leukemia, 20.1%; in the experiment on MOLT-4 leukemia, 32.8%.
